Reference: PubChem BioAssay (EPA / NIEHS)
Activity calls are given as the source filed them. How the source made its calls: active means hit-call score of the fitted dose curve at least 0.9, where 1 is the maximum; inactive means score below 0.9.

Assays:
Settings in all cases: mRNA level, 48 h; actives raise or lower the signal
[1] = read-out: Apolipoprotein A-V (APOA5) gene, APOA5 (gene 116519); experiment: LTEA_HepaRG_APOA5: Life Technologies and Expression Analysis (LTEA) Assay for Apolipoprotein A-V (APOA5) gene using HepaRG (AID 2283474)
Method in brief: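 Concentration-response of APOA5 expression in HepaRG: eight half-log doses to 100 uM, 48 h, qRT-PCR normalized to ACTB/GAPDH/POLR2A, bidirectional fitting with 0.5% DMSO as baseline.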

[2] = read-out: Apoptosis regulator Bcl-2 (Homo sapiens) (UniProt P10415); experiment: LTEA_HepaRG_BCL2: Life Technologies and Expression Analysis (LTEA) Assay for Bcl-2 gene using HepaRG (AID 2283475);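 further: BCL2 transcript by TaqMan qRT-PCR normalised to ACTB GAPDH and POLR2A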
Method in brief: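 Plated human HepaRG cells are exposed to test chemicals for 48 h across eight concentrations from 100 uM downward in half-log steps (0.5% DMSO). BCL2 expression is then measured by qRT-PCR with housekeeping normalisation and fitted bidirectionally against vehicle.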

[3] = read-out: Bcl-2 (BID) gene, BID (gene 637); experiment: LTEA_HepaRG_BID: Life Technologies and Expression Analysis (LTEA) Assay for Bcl-2 (BID) gene using HepaRG (AID 2283476)
Method in brief: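 Cells are plated, cultured 48 h, switched to serum-free induction medium, then dosed 48 h (100 uM top, half-log steps, 0.5% DMSO). RNA is isolated and BID expression read by qRT-PCR.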

Caspase-3 (Homo sapiens) = Caspase-3 (Homo sapiens) (UniProt P42574); experiment: LTEA_HepaRG_CASP3: Life Technologies and Expression Analysis (LTEA) Assay for cysteine-aspartic acid protease (CASP3) using HepaRG (AID 2283477)
Method in brief: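 Transcript-level assay: CASP3 mRNA in human HepaRG after 48 h treatment, eight half-log concentrations from 100 uM in 0.5% DMSO, quantified by qRT-PCR.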

[4] = read-out: Cytochrome P450 (CYP24A1), CYP24A1 (gene 1591); experiment: LTEA_HepaRG_CYP24A1: Life Technologies and Expression Analysis (LTEA) Assay for Cytochrome P450 (CYP24A1) using HepaRG (AID 2283478)
Method in brief: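 Gene expression of CYP24A1 by TaqMan qRT-PCR in HepaRG after 48 h treatment, highest concentration 100 uM; activity fitted in both directions relative to DMSO vehicle.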

[5] = read-out: Cytochrome P450 (CYP1A2), CYP1A2 (gene 1544); experiment: LTEA_HepaRG_CYP1A2: Life Technologies and Expression Analysis (LTEA) Assay for Cytochrome P450 (CYP1A2) using HepaRG (AID 2283479);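 on AC50: TaqMan qRT-PCR transcript level normalized to ACTB GAPDH and POLR2A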
Method in brief: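 In duplicate wells, HepaRG cultures maintained in 0.5% DMSO were treated 48 h across an 8-point, half-log series topping at 100 uM; phenobarbital (1 mM) served as induction control. Expression was read by qRT-PCR.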

[6] = read-out: cysteine-aspartic acid protease (CASP8), CASP8 (gene 841); experiment: LTEA_HepaRG_CASP8: Life Technologies and Expression Analysis (LTEA) Assay for cysteine-aspartic acid protease (CASP8) using HepaRG (AID 2283480)
Experimental: (§1) LTEA_HepaRG is a cell based, multiplexed-readout assay that uses HepaRG, a human liver cell line, with measurements taken at 48 hours after chemical dosing on a 96-well plate.LTEA_HepaRG_CASP8 is one of 102 assay component(s) measured in the LTEA HepaRG cell culture assay. It is a marker of Cell proliferation, survival, death.Data from the assay component LTEA_HepaRG_CASP8 was analyzed into 1 endpoint. This assay endpoint, LTEA_HepaRG_CASP8, was analyzed with bidirectional fitting relative to DMSO as the negative control and baseline of activity. Using a type of inducible reporter, measures of mRNA induction for gain or loss-of-signal activity can be used to understand regulation of transcription factor activity. To generalize the intended target to other relatable targets, this assay endpoint is annotated to the protease intended target family, where the subfamily is cysteine protease.
(§2) A total of 1060 chemcials from the ToxCast library were tested in eight-point concentration-response experiments. Cell culture and cytotoxicity assays were conducted at Thermo Fisher Scientific's Custom Services facility (Madison, WI). A single lot of human HepaRG cells (Thermo Fisher Scientific, Frederick, MD) was used for the cell culture experiments. 96-well format collagen type I coated plates of human HepaRG cells were prepared using established methods. Briefly, cryopreserved HepaRG cells were thawed, plated at a density of approximately 100,000 cells/well in HepaRG Thaw, Plate, and General Purpose media (HPRG770, Thermo Fisher Scientific), and incubated for 48 hours. […] Fluidigm's 96.96 Dynamic ArrayTM (Fluidigm, Amsterdam, the Netherlands) technology was used for gene expression analyses by quantitative reverse transcription polymerase chain reaction (qRT-PCR, performed by Quintiles/Expression Analysis, Durham, NC)89. […]

[7] = read-out: Cytochrome P450 (CYP2B6), CYP2B6 (gene 1555); experiment: LTEA_HepaRG_CYP2B6: Life Technologies and Expression Analysis (LTEA) Assay for Cytochrome P450 (CYP2B6) using HepaRG (AID 2283481)
Experimental: as §1, with “plate.LTEA_HepaRG_CYP2B6” for “plate.LTEA_HepaRG_CASP8”, “NR mediated metabolism.Data” for “Cell proliferation, survival, death.Data”, “LTEA_HepaRG_CYP2B6” for “LTEA_HepaRG_CASP8”, “LTEA_HepaRG_CYP2B6,” for “LTEA_HepaRG_CASP8,”, “cyp” for “protease”, “xenobiotic metabolism.” for “cysteine protease.”
as §2

[8] = read-out: Cytochrome P450 2C19 (Homo sapiens) (UniProt P33261); experiment: LTEA_HepaRG_CYP2C19: Life Technologies and Expression Analysis (LTEA) Assay for CYP2C19 using HepaRG (AID 2283482)
Method in brief: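 Endpoint: CYP2C19 mRNA change, bidirectional fit vs 0.5% DMSO. Cells: HepaRG, 48 h exposure, eight-point series topping at 100 uM. Quantitation: qRT-PCR normalized to ACTB, GAPDH, POLR2A.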

CYP2C8 (gene 1558) = experiment: LTEA_HepaRG_CYP2C8: Life Technologies and Expression Analysis (LTEA) Assay for CYP2C8 using HepaRG (AID 2283483)
Experimental: as §1, with “plate.LTEA_HepaRG_CYP2C8” for “plate.LTEA_HepaRG_CASP8”, “NR mediated metabolism.Data” for “Cell proliferation, survival, death.Data”, “LTEA_HepaRG_CYP2C8” for “LTEA_HepaRG_CASP8”, “LTEA_HepaRG_CYP2C8,” for “LTEA_HepaRG_CASP8,”, “cyp” for “protease”, “xenobiotic metabolism.” for “cysteine protease.”
as §2

Measured: AC50

Chain of Caspase-3 (Homo sapiens) (P42574 whole entry, looked up): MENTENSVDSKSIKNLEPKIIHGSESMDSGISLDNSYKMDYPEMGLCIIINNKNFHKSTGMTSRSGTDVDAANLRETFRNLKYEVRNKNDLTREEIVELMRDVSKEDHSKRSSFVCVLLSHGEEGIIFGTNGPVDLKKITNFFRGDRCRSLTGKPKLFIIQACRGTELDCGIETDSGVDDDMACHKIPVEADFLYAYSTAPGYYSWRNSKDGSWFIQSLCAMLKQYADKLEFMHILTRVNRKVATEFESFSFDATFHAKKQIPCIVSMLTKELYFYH
Chain of Cytochrome P450 2C19 (Homo sapiens) (P33261 whole entry, looked up): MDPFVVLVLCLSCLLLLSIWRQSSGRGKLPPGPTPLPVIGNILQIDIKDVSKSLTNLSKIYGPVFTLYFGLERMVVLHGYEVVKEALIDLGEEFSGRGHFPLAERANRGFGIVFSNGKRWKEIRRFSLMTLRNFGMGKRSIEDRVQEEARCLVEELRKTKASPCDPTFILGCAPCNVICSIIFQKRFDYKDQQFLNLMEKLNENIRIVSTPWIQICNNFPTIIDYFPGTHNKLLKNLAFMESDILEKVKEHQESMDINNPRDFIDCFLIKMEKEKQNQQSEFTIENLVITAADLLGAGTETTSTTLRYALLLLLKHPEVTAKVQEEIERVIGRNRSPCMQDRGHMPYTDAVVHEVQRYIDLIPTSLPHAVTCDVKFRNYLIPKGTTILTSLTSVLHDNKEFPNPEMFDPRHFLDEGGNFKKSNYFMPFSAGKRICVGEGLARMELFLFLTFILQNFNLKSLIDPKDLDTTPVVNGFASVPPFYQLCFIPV
Chain of Apoptosis regulator Bcl-2 (Homo sapiens) (P10415 whole entry, looked up): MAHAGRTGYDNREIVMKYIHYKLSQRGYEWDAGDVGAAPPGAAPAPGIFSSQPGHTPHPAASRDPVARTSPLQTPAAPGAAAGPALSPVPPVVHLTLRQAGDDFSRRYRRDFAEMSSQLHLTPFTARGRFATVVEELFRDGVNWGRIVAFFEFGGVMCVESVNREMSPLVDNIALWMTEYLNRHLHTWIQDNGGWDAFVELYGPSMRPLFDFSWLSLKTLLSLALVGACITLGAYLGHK

Nc1ccc(C(=O)O)cc1
active: [5] 50 µM
inactive: all other assays above

Cc1ccc([N+](=O)[O-])cc1N
active: [5] 26.8 µM | [7] 18.4 µM
inactive: all other assays above

C1CNCCN1
inactive: all assays above
